Source: PubChem (National Center for Advancing Translational Sciences (NCATS))
A selection: hits, their analogues and other compounds. The true share with any hit is near 18%.
DT40 TDP1 CPT: qHTS for Inhibitors of human tyrosyl-DNA phosphodiesterase 1 (TDP1): qHTS in cells in presence of CPT | 420,000 compounds, 12% hits | chicken DT40 Tdp1-/-;hTDP1 cells + 20 nM CPT, ATP luminescence, 48 h | AID 686979, 2013 | Potency, µM (titrated, usually from 46.2 µM), actives largely listed as inhibitors; note: nearly all actives have a fitted effect of over 55% in size
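Chicken DT40 Tdp1-/- cells complemented with human TDP1, 400 cells/well, exposed to compounds plus 20 nM camptothecin for at least 48 h at 37 C; viability read as ATP content by CellTiter-Glo luminescence.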
IL-1B inflam inh: qHTS for Inhibitors of Inflammasome Signaling: IL-1-beta AlphaLISA Primary Screen. 360,000 compounds, 4.7% hits. THP-1 LPS/ATP IL-1B secretion, AlphaLISA, 16 h; hits give low values. AID 743279, 2014. activity change, % at 57.5 µM; in the data active = activity change below about -50%; inconclusive = mostly about -30% to -49%
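Secreted IL-1B measured by AlphaLISA bead assay after 16 h compound exposure of THP-1 cells; compounds (final up to 57.5 uM) added 1 h before LPS (250 ng/mL) and ATP (1.25 mM) stimulation; lower signal means less secretion.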
TDP1 block: qHTS Assay for Inhibitors of Tyrosyl-DNA Phosphodiesterase (TDP1). Tyrosyl-DNA phosphodiesterase 1 (Homo sapiens), Q9NUW8. recombinant TDP1, AlphaScreen DNA substrate cleavage. Potency, µM (highest dose often 130 µM), usual class: inhibitors. 350,000 compounds, 0.28% hits. AID 485290, 2010; note: nearly all actives have a fitted effect of over 40% in size
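Recombinant E. coli-expressed Tdp1 (1 nM) preincubated with compound 15 min at RT, then 5'-biotin/3'-phosphotyrosine-FITC DNA substrate (15 nM) added for 5 min. AlphaScreen beads (10 ug/ml) added, 10 min RT; tyrosine-FITC cleavage read as signal loss.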
CtBP-E1A blk: qHTS Assay for Inhibitors of the CtBP/E1A Interaction; 340,000 compounds, 0.49% hits; AID 651724, 2012; CtBP / adenovirus E1A interaction (AlphaScreen); activity change, % (test concentration not listed); AlphaScreen GST-E1A/His-CtBP binding, 1536-well; hits give low values; in the data active = activity change below about -65%; inconclusive = mostly about -30% to -63%
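Homogeneous bead-based format: GST-tagged E1A captured on glutathione donor beads, His-tagged CtBP on nickel acceptor beads; compounds precede bead addition by 2 h at 37 °C.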
DT40 TDP1 no CPT: qHTS for Inhibitors of human tyrosyl-DNA phosphodiesterase 1 (TDP1): qHTS in cells in absence of CPT. AID 686978, 2013. DT40 Tdp1-/- hTDP1 cells, no CPT, ATP luminescence, 48 h. 420,000 compounds, 15% hits. Potency, µM (highest dose often 46.2 µM), most hits filed as inhibitors; note: nearly all actives have a fitted effect of over 55% in size
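Cells were dispensed at 400 per well, compounds added by pin tool, plates incubated ≥48 hr at 37 °C, then CellTiter-Glo added for 30 min at room temperature before luminescence reading. Line: DT40 Tdp1-/- complemented with hTDP1; camptothecin omitted.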
Six1-Eya2 inh: qHTS Assay for Inhibitors of the Six1/Eya2 Interaction. Homeobox protein SIX1 (Homo sapiens) + Protein phosphatase EYA2 (Homo sapiens), …. AlphaScreen GST-Six1/His-Eya2 binding, biochemical; hits give low values. activity change, % (no concentration beside the values). 360,000 compounds, 0.56% hits. AID 651725, 2012; in the data active = activity change below about -65%; inconclusive = mostly about -30% to -63%
Target sequence (O00167 whole entry, looked up): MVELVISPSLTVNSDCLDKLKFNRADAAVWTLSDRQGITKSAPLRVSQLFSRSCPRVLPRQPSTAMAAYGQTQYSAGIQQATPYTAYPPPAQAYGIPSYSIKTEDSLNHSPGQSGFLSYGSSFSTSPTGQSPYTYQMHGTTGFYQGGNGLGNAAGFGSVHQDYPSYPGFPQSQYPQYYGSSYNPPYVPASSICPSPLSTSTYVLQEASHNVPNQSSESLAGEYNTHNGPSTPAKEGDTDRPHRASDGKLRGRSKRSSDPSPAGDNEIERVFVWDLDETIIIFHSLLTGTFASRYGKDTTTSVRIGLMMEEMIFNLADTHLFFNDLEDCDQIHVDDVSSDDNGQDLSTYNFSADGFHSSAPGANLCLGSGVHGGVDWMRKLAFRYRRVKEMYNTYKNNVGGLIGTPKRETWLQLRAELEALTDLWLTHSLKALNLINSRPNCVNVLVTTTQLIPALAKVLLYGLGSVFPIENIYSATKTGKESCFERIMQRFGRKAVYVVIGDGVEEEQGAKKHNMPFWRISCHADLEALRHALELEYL
Target sequence (Q15475 whole entry, looked up): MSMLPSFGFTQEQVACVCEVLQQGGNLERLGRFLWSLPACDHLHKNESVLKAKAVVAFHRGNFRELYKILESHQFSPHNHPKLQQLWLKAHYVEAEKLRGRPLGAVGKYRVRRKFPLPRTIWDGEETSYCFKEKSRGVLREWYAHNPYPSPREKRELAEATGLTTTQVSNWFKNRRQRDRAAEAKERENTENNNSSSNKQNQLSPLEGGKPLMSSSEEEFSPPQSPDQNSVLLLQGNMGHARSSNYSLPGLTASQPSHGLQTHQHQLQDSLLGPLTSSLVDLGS
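AlphaScreen luminescence read after one hour at 37 °C in darkness. Pin-transferred compounds met GST-Six1 and His-Eya2 protein (5X stock 250 nM/500 nM) plus glutathione donor and Ni-chelate acceptor beads (5X, 50 ug/mL).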
Hits are given with their value; - = inactive; ? = inconclusive; . = no result shown; [ ] = dose if it differs, or a comment. Unless noted, calls come from the whole dose curve; as a rule, active = well fitted curve in the direction sought with a large enough effect; inconclusive = small, poorly fitted or top-dose-only effect, or another doubt; inactive = no such curve, though single readings can be large; an effect the other way counts as inactive or inconclusive.

SMILES	DT40 TDP1 CPT	IL-1B inflam inh	TDP1 block	CtBP-E1A blk	DT40 TDP1 no CPT	Six1-Eya2 inh
CC(C)N(C)c1ncnc2c1ncn2[C@H]1CN(Cc2ccco2)C[C@@H](CO)O1	-	-	.	-	-	-
COc1ccc(S(=O)(=O)N(C)Cc2cccs2)cc1Br	-	-	-	-	-	-
CC(=O)N(c1ccc2oc(=O)sc2c1)S(=O)(=O)c1cccs1	-	-	-	-	?	-
Cc1ccc2oc(C(=O)Nc3cc(C)on3)c(C)c2c1	-	-	-	.	5.8µM	-
NC(=O)c1ccccc1NC(=O)CC12CC3CC(CC(C3)C1)C2	21µM	-	.	-	?	-
COc1ccc(-c2nnn(CC(=O)N(Cc3cccs3)C(C)C(=O)NCCC(C)C)n2)cc1OC (stereo unspecified)	15µM	-	-	-	21µM	-
CC(C)NC[C@H](O)c1cc(O)cc(O)c1	.	.	-[21 µM]	.	.	.
Cc1ccc(Cl)cc1N=C(N)N=C(N)N	?	-	-	-	?	-
COc1ccc(C(=O)O)cc1NC(=S)NC(=O)/C=C/c1ccc(C(C)C)cc1	-	-66	.	-	-	-
Cc1cc(S(=O)(=O)N2CCN(c3c(C)cccc3C)CC2)ccc1F	-	-	-	-	?	-
CCOC(=O)c1ccccc1NC(=O)CSc1ncc(CO)n1Cc1ccc(C)cc1	15µM	.	-	.	-	.
O=[N+]([O-])c1cccc(-c2cnc3ccccc3n2)c1	-	-	.	.	-	-
COc1cc(/C=N/Nc2snc(SC)c2C#N)cc(OC)c1OC	?	-	-	-	1.8µM	-
COc1ccc(CNC(=O)CCCN2C(=O)NC3(CCCC3)C2=O)cc1	-	-	-	.	-	-
O=C(NNC(=O)c1cccc(Br)c1)Nc1ccc(Cl)cc1	23.1µM	-	-	-	?	-
CCOC(=O)Cn1cc(/C=N/NC(=O)c2cc3ccccc3o2)c2ccccc21	-	?	-	-	?	-
COC(=O)c1sccc1NC(=S)N1CCN(c2cccc(C)c2C)CC1	18µM	-	-	-	23µM	-
CN(CC(=O)Nc1cccc(F)c1)C(=O)/C=C/c1ccc(Br)s1	?	-	-	-	-	-
CCS(=O)(=O)c1ncc(Cl)c(C(=O)N2CCN(c3ccc(OC)cc3)CC2)n1	?	.	-	.	4.1µM	.
CC1(C)Cc2c(C#N)c(NCCN3CCOCC3)nc(-c3ccco3)c2CO1	-	-	-	-	?	-
COc1ccc(NC(=O)c2ccccc2OCc2c(C)noc2C)cc1OC	-	-	-	-	-	-
CC(C)n1cc(NC(=O)c2cc(-c3ccccc3)on2)cn1	5.17µM	-	-	-	3.66µM	-
CN(C)CCNC(=O)c1cccc(-c2cnc3c(NC=O)cc(-c4ccc(S(C)(=O)=O)cc4)cn23)c1	-	-	.	-	-	-
COc1ccc(C(=O)N(C)c2ccccc2C(=O)NCCc2ccccc2)cc1	4.11µM	-	-	-	2.91µM	-
CC(C)(C)OC(=O)NCCCCCc1nnc(SCc2cccc(F)c2)o1	?	-	.	.	9.2µM	-
